Results on 44 sequences are retold here after the supplement of paper PMC3545927.

Some of the results follow. No count for the full screen is at hand.

The target in this experiment is furin, P09958. As to the kind of experiment: furin cleavage Z-score vs untreated control; higher = more cleavage, active = 3.5 or more, inactive = 1 or less, 8 variable residues between constant flanks. The protocol:
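Multiplexed peptide-cDNA fusion cleavage assay. 8-mer variable peptides flanked by constant Cys-Ala (N-term) and Ala-Gly-Asn-Ala-Ser-Ala-Ser-Ala (C-term) and conjugated to a cDNA oligonucleotide were bead-immobilised via the N-terminus. They were treated with purified furin at a 1:10 enzyme:substrate ratio in 50 mM HEPES pH 7.5, 1 mM CaCl2, 100 mM NaCl for 7.5, 15 or 30 min. Released cDNA was counted by next-generation sequencing, and log counts versus no-furin controls were lowess-adjusted and converted to robust Z-scores.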

Sequence of furin, P09958 (P09958 whole entry, the tested form may be a part): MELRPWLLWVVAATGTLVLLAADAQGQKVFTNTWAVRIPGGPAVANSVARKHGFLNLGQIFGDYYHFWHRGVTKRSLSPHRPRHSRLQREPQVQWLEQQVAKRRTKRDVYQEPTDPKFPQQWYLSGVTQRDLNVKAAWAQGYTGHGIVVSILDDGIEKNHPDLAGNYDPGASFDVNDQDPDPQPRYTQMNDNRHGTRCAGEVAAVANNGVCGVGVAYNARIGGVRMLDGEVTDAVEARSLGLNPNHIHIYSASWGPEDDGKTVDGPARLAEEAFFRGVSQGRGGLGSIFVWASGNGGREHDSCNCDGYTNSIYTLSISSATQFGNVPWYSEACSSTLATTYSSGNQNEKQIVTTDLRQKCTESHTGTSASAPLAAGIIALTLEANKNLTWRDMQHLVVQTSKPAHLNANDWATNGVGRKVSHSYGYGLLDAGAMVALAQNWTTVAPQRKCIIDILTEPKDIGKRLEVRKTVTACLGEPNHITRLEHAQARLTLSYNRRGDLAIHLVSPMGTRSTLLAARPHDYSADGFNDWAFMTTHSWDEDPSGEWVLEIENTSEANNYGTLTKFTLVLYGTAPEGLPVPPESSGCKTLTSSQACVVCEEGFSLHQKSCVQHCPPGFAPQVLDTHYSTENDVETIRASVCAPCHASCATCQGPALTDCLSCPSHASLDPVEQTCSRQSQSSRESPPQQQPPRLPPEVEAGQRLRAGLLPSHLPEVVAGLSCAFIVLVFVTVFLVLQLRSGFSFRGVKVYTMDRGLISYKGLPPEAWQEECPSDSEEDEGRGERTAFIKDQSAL

Turning to CARARRDDPHAGNASASA [FS-2888], the “furin cleavage Z-score” value runs as follows: (7.5 min) 5.71 (active); (15 min) 7.99 (active); (30 min) 5.78 (active).
Regarding CARARRTTIYAGNASASA [FS-3151], the “furin cleavage Z-score” value by setting is: (7.5 min) -0.153 (inactive); (15 min) 1.46; (30 min) 4.35 (active).
Regarding CALTKRLKRHAGNASASA [FS-689], the “furin cleavage Z-score” value is, setting by setting: (7.5 min) 12.6 (active); (15 min) 12.3 (active); (30 min) 9.95 (active).
On the same counts, the results for CARARRTLGHAGNASASA [FS-1684] are 6.43 (active), 8.11 (active) and 7.53 (active).
Turning to CAYTTGPCTPAGNASASA [HC1193], the “furin cleavage Z-score” value is -1.22 (inactive) (7.5 min), 0.109 (inactive) (15 min) and -1.36 (inactive) (30 min).
Consider CALSPGALVVAGNASASA [HC1104], for which the “furin cleavage Z-score” value by setting is: (7.5 min) -0.255 (inactive); (15 min) 1.25; (30 min) 0.572 (inactive).
For the sequence CAVVCNSMSYAGNASASA [HC98], the “furin cleavage Z-score” value is -1.2 (inactive) (7.5 min), 0.223 (inactive) (15 min) and -0.488 (inactive) (30 min).
Regarding CAEGVFTGLTAGNASASA [HC940], the “furin cleavage Z-score” value reads like this: (7.5 min) -0.801 (inactive); (15 min) 0.108 (inactive); (30 min) -0.239 (inactive).
Regarding CAEGVTSTWVAGNASASA [HC2176], the “furin cleavage Z-score” value was 0.155 (inactive) (7.5 min), -0.512 (inactive) (15 min) and 0.24 (inactive) (30 min).
CAGPVIQMYTAGNASASA [HC708]: the “furin cleavage Z-score” value (7.5 min) was -1.34 (inactive), the “furin cleavage Z-score” value (15 min) was -0.0874 (inactive) and the “furin cleavage Z-score” value (30 min) is 0.0794 (inactive).
In the case of CAEAKRGSSSAGNASASA [FS-2476], the “furin cleavage Z-score” value is -2.29 (inactive) (7.5 min), -0.0771 (inactive) (15 min) and 0.074 (inactive) (30 min).
For CARARRTKRHAGNASASA [FS-1255], the “furin cleavage Z-score” value runs as follows: (7.5 min) 11.2 (active); (15 min) 11.8 (active); (30 min) 8.26 (active).
As to CARKQRKKKAAGNASASA [FS-1262], the “furin cleavage Z-score” value was 0.332 (inactive) (7.5 min), 1.6 (15 min) and 1.96 (30 min).
CAFSQRRKRRAGNASASA [FS-775]: the “furin cleavage Z-score” value (7.5 min) is 6.61 (active), the “furin cleavage Z-score” value (15 min) is 5.92 (active) and the “furin cleavage Z-score” value (30 min) is 6.42 (active).
In the same order, the values of CARSQRRKKAAGNASASA [FS-865] are 4.39 (active), 4.99 (active) and 5.15 (active).
On the same counts, the results for CALRKRRKRKAGNASASA [FS-1030] are 10.7 (active), 11.4 (active) and 9.12 (active).
Turning to CARSQPRGRRAGNASASA [HC188], the “furin cleavage Z-score” value (7.5 min) is 4.16 (active), the “furin cleavage Z-score” value (15 min) was 5.3 (active) and the “furin cleavage Z-score” value (30 min) is 4.87 (active).
For CAYTNVDQDLAGNASASA [HC711], the “furin cleavage Z-score” value runs as follows: (7.5 min) -0.889 (inactive); (15 min) -0.433 (inactive); (30 min) -0.26 (inactive).
On to CALTVPASAYAGNASASA [HC253], for which the “furin cleavage Z-score” value is 0.273 (inactive) (7.5 min), -0.258 (inactive) (15 min) and 0.0356 (inactive) (30 min).
Turning to CAGPRRPMRPAGNASASA [FS-785], the “furin cleavage Z-score” value is 0.568 (inactive) (7.5 min), -0.102 (inactive) (15 min) and -1.31 (inactive) (30 min).
In the same order, the values of CACGDIINGLAGNASASA [HC657] are -0.652 (inactive), -0.156 (inactive) and 0.306 (inactive).
Turning to CAENDTDVFVAGNASASA [HC426], the “furin cleavage Z-score” value is, setting by setting: (7.5 min) -0.537 (inactive); (15 min) 0.514 (inactive); (30 min) -0.867 (inactive).
As for CARCQRDAMCAGNASASA [FS-2651], the “furin cleavage Z-score” value was -1.14 (inactive) (7.5 min), 0.877 (inactive) (15 min) and 1.14 (30 min).
With CALRFCALARAGNASASA [HC620], the “furin cleavage Z-score” value by setting is: (7.5 min) 1.83; (15 min) 0.507 (inactive); (30 min) -0.572 (inactive).
As to CACRKRRKRCAGNASASA [FS-17], the “furin cleavage Z-score” value by setting is: (7.5 min) 4.55 (active); (15 min) 0.934 (inactive); (30 min) 1.07.
Regarding CALRFRRKRRAGNASASA [FS-826], the “furin cleavage Z-score” value reads like this: (7.5 min) 11.4 (active); (15 min) 12.4 (active); (30 min) 10.4 (active).
Regarding CAVRNRRKRKAGNASASA [FS-1434], the “furin cleavage Z-score” value by setting is: (7.5 min) 8.59 (active); (15 min) 9.19 (active); (30 min) 8.05 (active).
Regarding CAGRSEFKRCAGNASASA [FS-1331], the “furin cleavage Z-score” value is -0.855 (inactive) (7.5 min), -0.736 (inactive) (15 min) and -0.471 (inactive) (30 min).
As for CAAPPRRKRRAGNASASA [FS-976], the “furin cleavage Z-score” value runs as follows: (7.5 min) 7.74 (active); (15 min) 7.56 (active); (30 min) 5.8 (active).
With CAEMPRDRRRAGNASASA [FS-325], the “furin cleavage Z-score” value (7.5 min) is -1.37 (inactive), the “furin cleavage Z-score” value (15 min) was -0.519 (inactive) and the “furin cleavage Z-score” value (30 min) is -0.0256 (inactive).
CALREEVSFRAGNASASA [HC1231]: the “furin cleavage Z-score” value is -0.828 (inactive) (7.5 min), -0.657 (inactive) (15 min) and -0.791 (inactive) (30 min).
As to CATGCVVIVGAGNASASA [HC999], the “furin cleavage Z-score” value is 0.288 (inactive) (7.5 min), -0.105 (inactive) (15 min) and 1.66 (30 min).
With CATTPCCGSWAGNASASA [HC74], the “furin cleavage Z-score” value by setting is: (7.5 min) -2.07 (inactive); (15 min) -0.069 (inactive); (30 min) -1.52 (inactive).
For the sequence CAEFTLLTRIAGNASASA [FS-988], the “furin cleavage Z-score” value is, setting by setting: (7.5 min) -0.861 (inactive); (15 min) -1.86 (inactive); (30 min) 0.256 (inactive).
In the same order, the values of CALIFCHSKKAGNASASA [HC856] are -0.592 (inactive), -0.736 (inactive) and -0.784 (inactive).
On to CALRFRRKRKAGNASASA [FS-825], for which the “furin cleavage Z-score” value runs as follows: (7.5 min) 9.84 (active); (15 min) 11 (active); (30 min) 8.47 (active).
In the case of CAMEEMSQHLAGNASASA [HC8], the “furin cleavage Z-score” value (7.5 min) worked out at 1.27, the “furin cleavage Z-score” value (15 min) is 1.33 and the “furin cleavage Z-score” value (30 min) is 0.916 (inactive).
For the sequence CAAAIREKRAAGNASASA [FS-153], the “furin cleavage Z-score” value is 10.5 (active) (7.5 min), 11.2 (active) (15 min) and 8.65 (active) (30 min).
CALADREKRAAGNASASA [FS-683]: the “furin cleavage Z-score” value runs as follows: (7.5 min) 5.37 (active); (15 min) 7.31 (active); (30 min) 4.83 (active).
Regarding CALASHPKRAAGNASASA [FS-1355], the “furin cleavage Z-score” value is, setting by setting: (7.5 min) -0.0202 (inactive); (15 min) 0.46 (inactive); (30 min) -0.107 (inactive).
For the sequence CAAAILRRHVAGNASASA [HC1110], the “furin cleavage Z-score” value is -1.81 (inactive) (7.5 min), 1.42 (15 min) and 1.16 (30 min).
With CAEMVTSTWVAGNASASA [HC2166], the “furin cleavage Z-score” value by setting is: (7.5 min) -0.179 (inactive); (15 min) 0.272 (inactive); (30 min) -0.181 (inactive).
CACSGGAYDIAGNASASA [HC813]: the “furin cleavage Z-score” value reads like this: (7.5 min) -0.539 (inactive); (15 min) -1.15 (inactive); (30 min) 0.556 (inactive).
As to CAVVLLLFAGAGNASASA [HC347], the “furin cleavage Z-score” value is, setting by setting: (7.5 min) -2.22 (inactive); (15 min) 0.376 (inactive); (30 min) -0.682 (inactive).
